From PubChem BioAssay (NCI)
This is part of a sample that, as a whole, favours compounds with a hit. Of some 83,000 tested, about 20% had one in any assay.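 Single-concentration screen, 48 h exposure, 96-well plates. Endpoint: percent growth. Below 10 = active.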 A number with no mark means an inactive call. Activity calls are given as the source filed them.

Key:
Experiment in all cases: NCI-60 one-dose screen, 48 h (100 = growth as untreated, 0 = no growth, -100 = all killed)
Conditions in all cases: 10 µM
NCI-H23 lung = tested on: NCI-H23 lung
NCI-H226 lung = tested on: NCI-H226 lung
NCI-H322M lung = tested on: NCI-H322M lung
HOP-62 NSCLC = tested on: HOP-62 NSCLC
NCI-H460 lung = tested on: NCI-H460 lung
HOP-92 NSCLC = tested on: HOP-92 NSCLC
NCI-H522 lung = tested on: NCI-H522 lung
A549/ATCC NSCLC = tested on: A549/ATCC NSCLC
786-0 renal = tested on: 786-0 renal
COLO 205 colon = tested on: COLO 205 colon
DU-145 prostate = tested on: DU-145 prostate
MALME-3M melanoma = tested on: MALME-3M melanoma
MDA-MB-231 breast = tested on: MDA-MB-231 breast
RXF 393 renal = tested on: RXF 393 renal
SF-268 CNS = tested on: SF-268 CNS
SF-295 CNS = tested on: SF-295 CNS
SF-539 CNS = tested on: SF-539 CNS
UACC-257 melanoma = tested on: UACC-257 melanoma
M14 melanoma = tested on: M14 melanoma

Compound	growth (NCI-H23 lung)	growth (NCI-H226 lung)	growth (NCI-H322M lung)	growth (HOP-62 NSCLC)	growth (NCI-H460 lung)	growth (HOP-92 NSCLC)	growth (NCI-H522 lung)	growth (A549/ATCC NSCLC)	growth (786-0 renal)	growth (COLO 205 colon)	growth (DU-145 prostate)	growth (MALME-3M melanoma)	growth (MDA-MB-231 breast)	growth (RXF 393 renal)	growth (SF-268 CNS)	growth (SF-295 CNS)	growth (SF-539 CNS)	growth (UACC-257 melanoma)	growth (M14 melanoma)
O=C(CS(=O)(=O)c1oc(-c2ccc(Cl)cc2)nc1S(=O)(=O)c1ccc(Cl)cc1)N1CCOCC1	48.9%	78.2%	93.5%	84.3%	107%	-25.5% (active)	-14.8% (active)	83.7%	40.3%	10.5%	32.3%	-71.3% (active)	-1.43% (active)	-76.1% (active)	84.6%	85%	21.5%	73.9%	24.4%
C=C1CC[C@H](C(=C)C)[C@H]2C=C(C)C(=O)C3=C(C(=O)[C@@](C)(O)C3)[C@H]12	-63.9% (active)	-57.8% (active)	-96.9% (active)	-72.7% (active)	-45.6% (active)	-90.8% (active)	-88.6% (active)	-50.4% (active)	2.21% (active)	-88.7% (active)	-45.4% (active)	-79.1% (active)	-70.1% (active)	-82.7% (active)	-50.1% (active)	-86.4% (active)	-98.4% (active)	-97.3% (active)	-30.3% (active)
CC(=O)Nc1nc(-c2ccc(N3CCN(C)CC3)c(NS(=O)(=O)c3cccc4c(N(C)C)cccc34)c2)cs1	58.1%	75.5%	64.7%	69.7%	58.9%	50.6%	59.6%	71.3%	34.4%	47.4%	76.2%	-35.6% (active)	65%	19.6%	78.5%	-58.7% (active)	16%	-6.28% (active)	-57.5% (active)
CN1CCN(c2ccc(Nc3nc(NCCCNC(=O)c4ccccc4)c4sccc4n3)cc2)CC1	82.5%	84.6%	84.2%	93.5%	67.6%	69.3%	91.5%	72.5%	24.9%	93.8%	75.5%	46.1%	88.6%	2.61% (active)	77.6%	85.9%	-89.5% (active)	32.5%	38.6%
Cc1ccc(S(=O)(=O)c2nc(-c3ccccc3)oc2S(=O)(=O)CC(=O)N2CCCC2)cc1	-77.9% (active)	56.3%	73.6%	78.3%	26.4%	-85.6% (active)	-96.3% (active)	63.4%	-57.3% (active)	-93.2% (active)	-98.5% (active)	-94.9% (active)	-94.8% (active)	-93.8% (active)	-0.601% (active)	70.3%	-100% (active)	-92.2% (active)	-48.3% (active)
CC1(C)CC[C@]2(C(=O)Nc3ccccc3)CC[C@]3(C)C(=CC[C@@H]4[C@@]5(C)CC[C@H](N)C(C)(C)[C@@H]5CC[C@]43C)[C@H]2C1	68.8%	88.3%	105%	103%	-30.2% (active)	70.2%	82.9%	74.4%	65.3%	-36.4% (active)	26.6%	83.7%	71.7%	59.8%	119%	52.7%	87.8%	103%	82.4%
CC(C)C(=O)Nc1ccc(C(=O)NC(=S)Nc2ccc(C(=O)O)cc2)cc1	101%	95.6%	105%	102%	102%	108%	90.6%	110%	102%	105%	110%	97%	104%	111%	93.9%	95.3%	95.3%	128%	105%
